Pf apPOL block = Pf-apPOL inhibitors, biochemical, fluorescence | Plasmodium falciparum apicoplast DNA polymerase (apPOL) | Recombinant Pf-apPOL, molecular beacon fluorescence, 1.5 h | inhibition, % at 10 µM | 210,000 tested, 0.25% active | AID 1794808, 2022
mHTT CaM bind = mutant huntingtin-calmodulin interaction inhibitors – biochemical, AlphaScreen, primary screen. P42858. AlphaScreen His-mHTT/GST-CaM binding, luminescence. inhibition, % at 15 µM. 190,000 tested, 3.6% active. AID 1671202, 2021
Each line names hits and unclear results; the compound was inactive in the other large screens. Only some compounds are listed: those with a hit (about 3.5% of all), similar ones and a draw of the others. Cut-off read from the data, not from the text of the source: active = inhibition above about 50%; inactive = the rest.

CCC(=O)NC(c1ccc(N(C)C)cc1)c1ccc2cccnc2c1O (configuration not stated)	mHTT CaM bind 100
N#CC1=C(S)N[C@H](c2cccnc2)[C@@](C#N)(C(N)=S)[C@H]1c1cccnc1	none (no result: Pf apPOL block)
N#CC1=C(N)Oc2n[nH]c(-c3ccccc3)c2C1c1ccccc1Cl (configuration not stated)	none
Cc1c(C2=N/C(=C/c3ccc(C(C)C)cc3)C(=O)O2)cccc1[N+](=O)[O-]	none
CCCn1ccc2oc(C)c(C(=O)N3CCN(c4ccccc4)CC3)c2c1=O	none
COc1ccc(-n2nc(C(=O)N3CCCCC3C)c3ccccc3c2=O)cc1 (configuration not stated)	none
CCOc1ccc(C2NC(=O)c3c(sc4c3CCCC4)N2)cc1 (configuration not stated)	none
CC(C)(C)N=C1Nc2ccccc2NC12CCCN(C(=O)c1cccc(F)c1)C2 (configuration not stated)	none
COc1cc(OC)cc(C(=O)Nc2cccc(-c3nc4cc(Cl)ccc4o3)c2C)c1	none
COc1ccc(CCNC(=O)CCN2N=C(c3ccc(C)cc3)CCC2=O)cc1OC	mHTT CaM bind 87.0
C=CCN(CC=C)C(=O)CCN1C(=O)c2ccccc2C1=O	none
Cc1cccc(Nc2nccc(C3CCCN(C(=O)Cc4cccs4)C3)n2)c1 (configuration not stated)	mHTT CaM bind 62.6
Fc1ccc(C2C3=C(Nc4ncnn42)c2ccccc2OC3c2cccc(F)c2)cc1 (configuration not stated)	none
COc1ccc(C(=O)Oc2ccc3c(=O)c(-c4ccc(Cl)cc4)coc3c2)cc1	none
COc1ccc(Cl)cc1NC(=O)C(Cc1ccccc1)N1C(=O)C2C3CCC(C3)C2C1=O (configuration not stated)	none
CC1CCN(C(=O)c2ccc(OCC3CCCN(C(=O)c4ccc(C#N)cc4)C3)cc2)CC1 (configuration not stated)	none
O=C(Oc1ccc2c(c1)OC(=Cc1cccnc1)C2=O)c1ccc(Br)cc1	mHTT CaM bind 75.9
CC(C)c1cc(C(=O)NC2CC2)nc2cc(-c3ccccn3)nn12	none
COc1ccc(-n2nc(C(=O)N3CCCCCC3)c3ccccc3c2=O)c(OC)c1	none
COC(=O)C1CN(Cc2ccc(C)cc2)CCS(=O)(=O)N1Cc1cn(Cc2ccc(F)cc2)nn1 (configuration not stated)	none
Nc1c(Br)cc(Cl)c2c1C(=O)c1ccccc1C2=O	none
COc1cccc(C2CC(=O)Nc3n[nH]c(C)c32)c1OC (configuration not stated)	none
Cc1ccc(-c2ncc(C(=O)Nc3ccccc3Cl)c(-c3ccncc3)n2)cc1	Pf apPOL block 55.7
COc1ccc(S(=O)(=O)Nc2cc3sc(=O)oc3c3ccccc23)cc1	mHTT CaM bind 100
COCCN1CCC(N2CCCN(C(=O)c3ccc(C)s3)CC2)C1=O (configuration not stated)	none
CCC(=O)N1CCc2cn(CC)c3cccc(c23)C1	none
O=C(c1cccs1)N1CCN(c2cc(N3CCCCC3)c(F)cc2[N+](=O)[O-])CC1	mHTT CaM bind 51
COc1ccc(NC(=O)C2CCN(S(=O)(=O)c3ccccc3)CC2)cc1Cl	none
CCCCN(CC)C(=O)c1ccc(OC)c(OC)c1	none
O=C(CCC1CCCC1)NCc1ccc2[nH]c3c(c2c1)CCCC3	mHTT CaM bind 100.2
COc1cc(C=CC(=O)c2c(-c3ccccc3)c3cc(Cl)ccc3[nH]c2=O)cc(OC)c1OC	mHTT CaM bind 100.2
O=C(NC1CCc2[nH]c3ccc(Br)cc3c2C1)C1CC=CCC1 (configuration not stated)	mHTT CaM bind 98
COc1ccccc1/C=C/CN1CCN(c2ccc([N+](=O)[O-])cc2)CC1	mHTT CaM bind 53
O=c1[nH]c2ccc(N=Cc3cc(O)ccc3Br)cc2[nH]1	none
N#C/C(=C\c1cc2c(cc1Cl)OCO2)C(=O)Nc1ccccc1C(=O)O	none
Cc1cc(C)cc(-n2ccnc2SCC(=O)Nc2cccc(C(F)(F)F)c2)c1	mHTT CaM bind 52
CCSc1nnc(-c2nn(C)c3c2CN(C(=O)c2ccc(C(F)(F)F)cc2)CC3)n1C	none
Cc1cccc(-c2nnc(CC(=O)NC3CC3)o2)c1	none
Cn1ncc(N2CCCC(C(=O)NCCCc3ccccc3)C2)cc1=O (configuration not stated)	none
CCN(CC)CCNC(=O)COc1ccc(OC)cc1	none
CCOC(=O)CCSCC(=O)N1N=C(c2cccs2)CC1c1ccc(C)cc1 (configuration not stated)	mHTT CaM bind 52
CCOc1ccc(CN2CCc3nc(Nc4ccc5c(c4)OCCO5)ncc3C2)cc1OC	mHTT CaM bind 53
COc1ccc(C)cc1NC(=O)c1cc(S(=O)(=O)NCCc2ccccc2)ccc1F	mHTT CaM bind 64.0
CCOC(=O)c1ccccc1NC(=O)N1CC2CCCN2c2ccccc21 (configuration not stated)	mHTT CaM bind 68
COc1cccc2cc(C(=O)N3CCN(c4ccccn4)CC3)oc12	none
CC1=C(C(=O)Nc2ccc(C)cn2)C(c2ccsc2)C2=C(CCCC2=O)N1 (configuration not stated)	none
COc1ccc(-c2ccc(N3C(c4ccsc4)=Cc4ccc(F)cc4C3c3c[nH]c4ccccc34)cc2)cc1 (configuration not stated)	mHTT CaM bind 82
COc1ccc(/C=C/c2nc(N)nc(-c3ccccc3O)n2)cc1	none
O=c1ccc(S(=O)(=O)N2CCOCC2)cn1Cc1cccc(Cl)c1	none
N#C/C(=C\c1ccc(-c2cccc(Cl)c2Cl)o1)C(=O)Nc1ccccc1C(=O)O	none
COc1ccc(NC(=O)c2c(NC(=O)CNCCO)sc3c2CCC3)cc1	mHTT CaM bind 62
Cc1c(Cl)cccc1NC(=O)N1CC(C)Oc2ccccc21 (configuration not stated)	none

Assay outcomes from PubChem.
